Data as given in PubChem BioAssay (NCI).
The panel holds about 83,000 compounds, 20% with a hit somewhere; the sample as a whole holds those more often.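 48-hour exposure, single concentration, 96-well plates; percent growth endpoint where 0 means no net growth. Active: below 10.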 A number with no mark means an inactive call. Active and inactive are the calls of the source.

The compounds below were run on HL-60(TB) leukemia (assay: NCI-60 one-dose screen, 48 h (100 = growth as untreated, 0 = no growth, -100 = all killed)). Settings: 10 µM unless noted.

Row | SMILES | growth
1 | O=C1/C(=C/c2cn(-c3ccccc3)nc2-c2ccccc2)SC(=S)N1c1ccc(Cl)cc1 | 86%
2 | CN(C)CCCN1c2ccccc2CCc2ccc(Cl)cc21 | 80.2%
3 | C[C@@]1(C(=O)Nc2ccc(F)nc2)CCCN1c1nc(Nc2cc(C3CC3)[nH]n2)c2cccn2n1 | 9.68% (active)
4 | C[C@H]1[C@H](C)CC[C@]2(C(=O)N3CCN(C)CC3)CC[C@]3(C)C(=CC[C@@H]4[C@@]5(C)C/C(=C/c6ccco6)C(=O)C(C)(C)[C@@H]5CC[C@]43C)[C@H]12 | -39.1% [100 µM] (active)
5 | Cn1cc(-c2nc(-c3c[nH]c4ccccc34)cs2)c2cccnc21 | 6.19% (active)
6 | COc1ccc(/C=C2\CCCC3=C2NC(C)=NC3c2ccc(OC)c(OC)c2)cc1OC (configuration not stated) | -6.62% (active)
7 | C1=C(Cc2ccccc2)n2cnc3ncnc(c32)S1 | 75.1%
8 | C=C1C(=O)O[C@H]2[C@H]1CC/C(C(=O)NCCCCCCCCNC(=O)/C1=C/CC[C@@]3(C)O[C@H]3[C@H]3OC(=O)C(=C)[C@@H]3CC1)=C\CC[C@@]1(C)O[C@@H]21 | 6.59% (active)
9 | Clc1ccc(C2CC(c3cccc(Nc4ccncc4)c3)=NN2c2ccccc2)cc1 (configuration not stated) | -38.6% (active)
10 | N=C(N)c1ccc(-c2ccc(-c3cc(Cl)cc(Cl)c3)s2)cc1 | -57.6% (active)
11 | O=C(Nc1cccc(-n2cc(-c3ccncc3)c(-c3ccc(O)c(Cl)c3)n2)c1)Nc1ccc(Cl)c(C(F)(F)F)c1 | -2.7% (active)
12 | COc1ccc(C2CC(c3ccc(Nc4nc(Nc5ccc(F)cc5)nc(Nc5ccc(Cl)cc5)n4)cc3)=NN2C(C)=O)cc1 (configuration not stated) | 206%
13 | CCN(c1ccc(Cl)cc1)c1nc(-c2ccc([N+](=O)[O-])cc2)cs1 | 96.1%
14 | COC(=O)C(N)CSC(c1ccccc1)(c1ccccc1)c1ccccc1 (configuration not stated) | -28.7% (active)
15 | CC(NNC(C)c1ccccc1)c1ccccc1 (configuration not stated) | 113%
16 | COc1cc2nc(C(=O)N3CCCCC3)cc(Nc3ccccc3)c2cc1OC | 96.8%
17 | O=C(c1cnn2c1NC(c1ccc(F)cc1)C2)N1CCCCC1 (configuration not stated) | 99.7%
18 | COCCCNc1nc(NC(=O)c2cc(OC)cc(OC)c2)cc(-c2cccnc2)n1 | 90.2%
19 | S=c1nc2oc(-c3ccccc3)c(-c3ccccc3)c2c(/N=C\c2ccco2)[nH]1 | 87.2%

Row | SMILES | growth
20 | CC1CN(Cc2ccccc2)C(=O)NC1=O (configuration not stated) | 88.7%
21 | O=C(Cn1cc(COc2ncnc3c2cnn3-c2ccccc2)nn1)Nc1ccccn1 | 105%
22 | Cc1cc(=O)oc2cc(Oc3nc(-c4ccccc4)cn4c(-c5ccccc5)cnc34)ccc12 | 85.2%
23 | O=C(Oc1ccccc1[N+](=O)[O-])C1CCCN1C(=O)OCc1ccccc1 (configuration not stated) | 58.9%
24 | Cn1nc(C(F)(F)F)c(-c2ccc(Cl)c(C(F)(F)F)c2)c1-c1ccc(OCc2ccc(Cl)cc2)cc1O | 9.3% (active)
25 | NC(=S)N/N=C/c1cc(-c2cccc(N)c2)ccn1 | -12% (active)
26 | COc1cc(-c2nn(-c3cccc(NC(=O)c4ccc(Cl)c(C(F)(F)F)c4)c3)cc2-c2ccncc2)ccc1Cl | 3.23% (active)
27 | COc1ccc2[nH]cc(-c3nc(-c4c[nH]c5c(Cl)nccc45)cs3)c2c1 | 36%
28 | O=c1[nH]nc(-c2ccc(Br)cc2)c2sc(NC(=S)Nc3ccc(Cl)cc3)nc12 | 94.2%
29 | Cc1ccc(C(=O)/C(=C/c2ccc([N+](=O)[O-])cc2)SCc2ccc(Cl)cc2)cc1 | 58%
30 | Nc1ccc(Oc2ccccc2)c(Cl)c1 | 119%
31 | CCN(CC)CCCNc1c2ccc(Cl)cc2nc2ccc(OC)cc12 | -50.3% (active)
32 | CCCCCCCCCCCCCCCCNC(=S)N/N=C/c1ccc(OC)cc1 | 94.3%
33 | COc1ccc(N=C2NN=C(c3c[nH]c4ccccc34)CS2)cc1OC | 47%
34 | C=C(C)[C@@H]1CC[C@]2(C(=O)NCCNCCNCCN)CC[C@]3(C)[C@H](CC[C@@H]4[C@@]5(C)CC[C@H](O)C(C)(C)[C@@H]5CC[C@]43C)[C@@H]12 | -24% [100 µM] (active)
35 | COc1ccc([N+](=O)[O-])c(S(=O)(=O)c2ccc(Cl)cc2)n1 | 38.2%
36 | CCOC(=O)c1cc2c(n1Cc1cccc(OC)c1)-c1oncc1CCC2 | 7.26% (active)
37 | CNC1=C([N+](=O)[O-])C(c2ccc(OC)cc2)C(C#N)=C(c2ccc[nH]2)O1 (configuration not stated) | 93.9%
